From PubChem BioAssay (NCATS)
Results filed as inconclusive are left out. Activity calls are given as the source filed them. Unless noted, calls come from the whole dose curve.

How the values were obtained:
[1] = qHTS for Inhibitors of the Functional Ribonucleoprotein Complex (vRNP) of Lassa (LASV) Arenavirus: LASV Primary Screen - GLuc reporter signal (AID 1347082; calls by dose curve; tested in HEK293 reporter line; note: nearly all actives have a fitted effect of over 60% in size)
[2] = qHTS for Inhibitors of the Functional Ribonucleoprotein Complex (vRNP) of Lassa (LASV) Arenavirus: Viability assay - alamar blue signal for LASV Primary Screen (AID 1347083; calls by dose curve; tested in HEK293 reporter line; note: nearly all actives have a fitted effect of over 80% in size)
[3] = qHTS for Inhibitors of the Functional Ribonucleoprotein Complex (vRNP) of Lymphocytic Choriomeningitis Arenaviruses (LCMV): Viability assay - alamar blue signal for LCMV Primary Screen (AID 1347085; calls by dose curve; tested in HEK293 reporter line; note: nearly all actives have a fitted effect of over 80% in size)
[4] = molecular target: Nucleoprotein (Lymphocytic choriomeningitis virus (strain Armstrong)) (UniProt P09992); assay: qHTS for Inhibitors of the Functional Ribonucleoprotein Complex (vRNP) of Lymphocytic Choriomeningitis Arenaviruses (LCMV): LCMV Primary Screen - GLuc reporter signal (AID 1347086); note: nearly all actives have a fitted effect of over 70% in size
Sequence of Nucleoprotein (Lymphocytic choriomeningitis virus (strain Armstrong)) (P09992 whole entry, looked up): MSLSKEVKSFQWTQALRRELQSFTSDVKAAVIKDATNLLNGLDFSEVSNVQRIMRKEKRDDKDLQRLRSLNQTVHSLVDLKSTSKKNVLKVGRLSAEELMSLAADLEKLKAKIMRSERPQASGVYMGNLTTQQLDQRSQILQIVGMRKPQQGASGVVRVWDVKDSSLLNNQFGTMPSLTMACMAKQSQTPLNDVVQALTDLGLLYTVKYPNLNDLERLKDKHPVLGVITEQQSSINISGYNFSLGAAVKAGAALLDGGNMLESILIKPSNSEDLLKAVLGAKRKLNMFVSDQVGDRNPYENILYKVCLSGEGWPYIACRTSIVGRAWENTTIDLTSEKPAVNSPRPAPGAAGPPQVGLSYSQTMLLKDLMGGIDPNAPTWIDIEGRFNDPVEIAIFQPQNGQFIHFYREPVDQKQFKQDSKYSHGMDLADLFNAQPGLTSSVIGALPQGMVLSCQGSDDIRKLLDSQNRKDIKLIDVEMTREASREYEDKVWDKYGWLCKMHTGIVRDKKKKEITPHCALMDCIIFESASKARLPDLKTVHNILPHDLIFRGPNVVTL
% is set by controls: 0 for no effect and ±100 for the full control effect.
Note: series mostly up to about 57 µM.

CCCCCCCCCCCC(C)=O
inactive: Potency [1] | Potency [2] | Potency [3] | Potency [4]

COc1ccc(-c2coc3cc(OC)cc(O)c3c2=O)cc1
inactive: Potency [1] | Potency [2] | Potency [3] | Potency [4]

CCCCC[C@H](O)/C=C/C=C\C/C=C\C=C\[C@@H](O)CCCC(=O)O
inactive: activity change, negative = inhibition [1] 2.34% [at 0.757 µM] | activity change, negative = reduced viability [2] 18.4% [at 0.757 µM] | activity change, negative = lower viability [3] 2.14% [at 0.757 µM] | activity change, negative = inhibition [4] 18.8% [at 0.757 µM]

C=C(C)[C@H]1CC=C(CO)CC1
inactive: Potency [1] | Potency [2] | Potency [3] | Potency [4]

CO[C@H]1C=CO[C@@]2(C)Oc3c(C)c(O)c4c(O)c(c5c(c4c3C2=O)NC2(CCN(CC(C)C)CC2)N=5)=NC(=O)C(C)=CC=C[C@H](C)[C@H](O)[C@@H](C)[C@@H](O)[C@@H](C)[C@H](OC(C)=O)[C@H]1C
inactive: Potency [1] | Potency [2] | Potency [3] | Potency [4]

COc1cc(/C=C2/C(=O)Nc3ccccc32)cc(OC)c1O
inactive: Potency [1] | Potency [2] | Potency [3] | Potency [4]

CCCCCCCCOS(=O)(=O)O
inactive: Potency [1] | Potency [2] | Potency [3] | Potency [4]

CC(=O)CCC1=C(C)CCCC1(C)C
inactive: Potency [1] | Potency [2] | Potency [3] | Potency [4]

COC1=CC(=O)[C@@]2([C@@H]1O)[C@@H](Cl)C[C@]13C(OC)=C(OC)C(=O)C[C@]21CCN3C
inactive: Potency [1] | Potency [2] | Potency [3] | Potency [4]

CN1CC[C@@]2([C@@]34CCN(C)C3Nc3ccccc34)c3ccccc3NC12 (stereo not given in full)
inactive: Potency [1] | Potency [2] | Potency [3] | Potency [4]

COc1ccc(C2Sc3ccccc3N(CCN(C)C)C(=O)C2OC(C)=O)cc1 (stereo not given)
inactive: Potency [1] | Potency [2] | Potency [3] | Potency [4]

C=C1C(=O)OC2C=C(CO)CCC=C(CO)CC(OC(=O)C(C)C)C12 (stereo not given)
inactive: Potency [1] | Potency [2] | Potency [3] | Potency [4]

COc1ccc2c(c1)OC[C@H]1c3cc4c(cc3O[C@@H]21)OCO4
inactive: Potency [1] | Potency [2] | Potency [3] | Potency [4]

C=C(C)[C@]12C[C@@H](C)[C@@]34O[C@](Cc5ccccc5)(O[C@@H]1[C@@H]3C=C(COC(=O)Cc1ccc(O)c(OC)c1)C[C@]1(O)C(=O)C(C)=C[C@@H]41)O2
inactive: Potency [1] | Potency [2] | Potency [3] | Potency [4]

COC(=O)C1=CO[C@@H](OC2OC(CO)C(O)C(O)C2O)[C@@H]2C(CO)=CC[C@H]12 (stereo not given in full)
inactive: Potency [1] | Potency [2] | Potency [3] | Potency [4]

COc1cc(-c2oc3cc(O)cc(O)c3c(=O)c2O[C@@H]2O[C@H](CO)[C@@H](O)[C@H](O)[C@H]2O)cc(OC)c1O
inactive: Potency [1] | Potency [2] | Potency [3] | Potency [4]

CC1(C)CCC[C@@]2(C)[C@@H]1CC[C@@]1(C)OC(=O)C[C@H]21
inactive: Potency [1] | Potency [2] | Potency [3] | Potency [4]

COc1ccc(CC(C)N)cc1 (stereo not given)
inactive: Potency [1] | Potency [2] | Potency [3] | Potency [4]

O=c1c(O)c(-c2ccccc2)oc2cc(O)cc(O)c12
inactive: Potency [1] | Potency [2] | Potency [3] | Potency [4]

CC[C@]1(O)C[C@@H]2CN(CCc3c([nH]c4ccccc34)[C@@](C(=O)OC)(c3cc4c(cc3OC)N(C=O)[C@@H]3C45CCN4CC=C[C@](CC)([C@H]45)[C@@H](OC(C)=O)[C@]3(O)C(=O)OC)C2)C1 (stereo not given in full)
inactive: Potency [1] | Potency [2] | Potency [3] | Potency [4]

CC(C)C1Oc2cc3oc(=O)ccc3cc2C1=O (stereo not given)
inactive: Potency [1] | Potency [2] | Potency [3] | Potency [4]

O=c1c(O[C@@H]2OC([C@H](O)CO)[C@H](O)[C@H]2O)c(-c2ccc(O)c(O)c2)oc2cc(O)cc(O)c12 (stereo not given in full)
inactive: Potency [1] | Potency [2] | Potency [3] | Potency [4]

Cn1c(-c2ccccc2)cc(=O)c2ccccc21
inactive: Potency [1] | Potency [2] | Potency [3] | Potency [4]

OC[C@H]1O[C@@H](Oc2ccc(O)cc2)[C@H](O)[C@@H](O)[C@H]1O
inactive: Potency [1] | Potency [2] | Potency [3] | Potency [4]

CC/C=C\CCCCO
inactive: Potency [1] | Potency [2] | Potency [3] | Potency [4]

CC(C)CCO
inactive: Potency [1] | Potency [2] | Potency [3] | Potency [4]

CC(=O)O[C@@]1(C)C[C@@H](O)[C@]2(O)C=CO[C@@H](O[C@@H]3O[C@H](CO)[C@@H](O)[C@H](O)[C@H]3O)[C@@H]21
inactive: Potency [1] | Potency [2] | Potency [3] | Potency [4]

CCOC(=O)[C@H](CCc1ccccc1)N[C@@H](C)C(=O)N1[C@@H](C(=O)O)C[C@H]2CCC[C@@H]21
inactive: Potency [1] | Potency [2] | Potency [3] | Potency [4]

CCCCCCCCCCCCCC/C(C(=O)O)=C(\C)C(=O)O
inactive: Potency [1] | Potency [2] | Potency [3] | Potency [4]

COc1cc2c(c(OC)c1OC)-c1c(cc(OC)c(OC)c1OC)C[C@](C)(O)[C@@H](C)C2
inactive: Potency [1] | Potency [2] | Potency [3] | Potency [4]

CC(C)CCC[C@@H](C)[C@@H]1CC[C@H]2C3=CC=C4CC(O)CC[C@]4(C)[C@H]3CC[C@@]21C (stereo not given in full)
inactive: Potency [1] | Potency [2] | Potency [3] | Potency [4]

COc1cc(OC)c2c(-c3ccccc3)cc(=O)oc2c1
inactive: Potency [1] | Potency [2] | Potency [3] | Potency [4]

COc1cc2c(O)c3c(c(-c4ccc5c(c4)OCO5)c2cc1OC)C(=O)OC3
inactive: Potency [1] | Potency [2] | Potency [3] | Potency [4]

C[C@@H](O)CCCCn1c(=O)c2c(ncn2C)n(C)c1=O
inactive: Potency [1] | Potency [2] | Potency [3] | Potency [4]

C=CC(C)(CCC=C(C)C)OC=O (stereo not given)
inactive: Potency [1] | Potency [2] | Potency [3] | Potency [4]

CC12CCC(=O)C=C1C(O)CC1C2CCC2(C)C1CCC2(O)C(=O)CO (stereo not given)
inactive: Potency [1] | Potency [2] | Potency [3] | Potency [4]

C=C(C)[C@@H]1CC[C@]2(C)CC[C@]3(C)[C@H](CC[C@@H]4[C@@]5(C)CC[C@H](O)C(C)(C)[C@H]5CC[C@]43C)[C@@H]12
inactive: Potency [1] | Potency [2] | Potency [3] | Potency [4]

C=C(C)C1CCC(C)(O)CC1 (stereo not given)
inactive: Potency [1] | Potency [2] | Potency [3] | Potency [4]

C[C@@H]1CC[C@]2(C(=O)O[C@@H]3O[C@H](CO)[C@@H](O)[C@H](O)[C@H]3O)CC[C@]3(C)C(=CCC4[C@@]5(C)CC[C@H](O[C@@H]6OC[C@H](O)[C@H](O[C@@H]7O[C@H](CO)[C@@H](O)[C@H](O)[C@H]7O)[C@H]6O)C(C)(C)C5CC[C@]43C)C2[C@]1(C)O (stereo not given in full)
inactive: Potency [1] | Potency [2] | Potency [3] | Potency [4]

Cc1csc(NC(=O)c2sc3nc4c(c(C(F)(F)F)c3c2N)CCC4)n1
inactive: Potency [1] | Potency [2] | Potency [3] | Potency [4]

CCOC(=O)c1ccccc1
inactive: Potency [1] | Potency [2] | Potency [3] | Potency [4]

O=c1c(O)c(-c2ccc(O[C@@H]3O[C@H](CO)[C@@H](O)[C@H](O)[C@H]3O)c(O)c2)oc2cc(O)cc(O)c12
inactive: Potency [1] | Potency [2] | Potency [3] | Potency [4]

COc1cc2c(cc1O)[C@@H]1Cc3cc(O)c(OC)cc3[C@H](C2)N1C
inactive: Potency [1] | Potency [2] | Potency [3] | Potency [4]

COc1c2c(c(OC)c3c1c(=O)c1ccccc1n3C)OCO2
inactive: Potency [1] | Potency [2] | Potency [3] | Potency [4]

CN(C)c1nc(Cc2ccc(NC(=O)c3ccc4ccccc4c3)cc2)nc(Cl)c1CC(=O)O
inactive: Potency [1] | Potency [2] | Potency [3] | Potency [4]

COc1cc(=O)n(C)c2c(O)cccc12
inactive: Potency [1] | Potency [2] | Potency [3] | Potency [4]

C[C@H]1CCC2[C@](C)(CO)[C@@H](O)CC[C@]2(C)[C@@]12CCC(CO)(CCO)O2 (stereo not given in full)
inactive: Potency [1] | Potency [2] | Potency [3] | Potency [4]

COc1ccc(C=CC(=O)c2ccc(OC)c(OC)c2O)cc1OC
inactive: Potency [1] | Potency [2] | Potency [3] | Potency [4]

OCCc1c[nH]c2ccccc12
inactive: Potency [1] | Potency [2] | Potency [3] | Potency [4]

CC(C)=CCC/C(C)=C/COc1c2ccoc2cc2oc(=O)ccc12
inactive: Potency [1] | Potency [2] | Potency [3] | Potency [4]

CC1=C[C@H]2OC(=O)[C@@H](C)[C@H]2C[C@@H]2[C@H]1C[C@@H](O)[C@@]2(C)O
inactive: Potency [1] | Potency [2] | Potency [3] | Potency [4]

CC1(C)S[C@H]2[C@H](NC(=O)[C@@H](N)c3ccc(O)cc3)C(=O)N2[C@@H]1C(=O)O
inactive: Potency [1] | Potency [2] | Potency [3] | Potency [4]

CC1=C(O)C(=O)OC1C (stereo not given)
inactive: Potency [1] | Potency [2] | Potency [3] | Potency [4]

O=C(c1ccccc1)N1CCCCC1
inactive: Potency [1] | Potency [2] | Potency [3] | Potency [4]

CN=CNc1ccc(C)cc1C
inactive: Potency [1] | Potency [2] | Potency [3] | Potency [4]

CC1(C)C2CC[C@]3(C)C(CC=C4[C@@H]5C[C@@](C)(CO)[C@@H]6C[C@@]5(CC[C@]43C)C(=O)O6)[C@@]2(C)CC[C@@H]1O (stereo not given in full)
inactive: Potency [1] | Potency [2] | Potency [3] | Potency [4]

O=C(O)Cc1ccc(O)cc1
inactive: Potency [1] | Potency [2] | Potency [3] | Potency [4]

C[C@@H]1O[C@@H](O[C@H]2CC[C@@H](O[C@H]3[C@H](O)C[C@H](c4ccc5c(c4O)C(=O)C4=C(C5=O)[C@@]5(O)C(=O)C[C@](C)(O[C@H]6CC[C@H](O[C@H]7C=CC(=O)[C@H](C)O7)[C@H](C)O6)C[C@@]5(O)C=C4)O[C@@H]3C)O[C@H]2C)C=CC1=O
inactive: Potency [1] | Potency [2] | Potency [3] | Potency [4]

N=C1SC(=Cc2ccc(-c3ccc4c(c3)C(=O)NC4=O)o2)C(=O)N1c1ccc(Br)cc1
inactive: Potency [1] | Potency [2] | Potency [3] | Potency [4]

N[C@H](C(=O)O)c1ccc(O)c(C(=O)O)c1
inactive: Potency [1] | Potency [2] | Potency [3] | Potency [4]
